Laboratory results from PubChem BioAssay (NCATS).
“And” between values parts separate entries of the source, which are not always exact repeats. Equal entries are not always repeated. Records with an inconclusive call do not appear. The source made the active and inactive calls. Unless noted, calls come from the whole dose curve; as a rule, active = well fitted curve in the direction sought with a large enough effect; inconclusive = small, poorly fitted or top-dose-only effect, or another doubt; inactive = no such curve, though single readings can be large; an effect the other way counts as inactive or inconclusive.

How the values were obtained:
[1] = Cell Viability - N2a (AID 540); conditions: N2a mouse neuroblastoma cell viability; activity change, negative = cytotoxicity: at 92.2 µM (top of the series);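 note: cells exposed to compound for 40 h at 37 °C; plate controls were DMSO alone for no effect and tamoxifen control for full effect; nearly all actives have a fitted effect of over 45% in size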
In short: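 In this qHTS cytotoxicity screen, ATP-dependent luciferase luminescence reports viable N2a cells after a 40 hr compound exposure in complete culture medium. Potencies are AC50 values from standard Hill equation fits.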

[2] = Cell Viability - Renal Proximal Tubule (AID 545); conditions: renal proximal tubule cells viability, primary cells of rat origin; at 91.7 µM (top of the series);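 note: cells exposed to compound for 40 hours; nearly all actives have a fitted effect of over 40% in size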
In short: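 Luminescent ATP signal (CellTiter-Glo) served as the viability read-out after 40 hr compound exposure of freshly isolated rat proximal tubule cells at 37 °C. Concentration-dependent ATP loss was fitted with the Hill equation to give AC50.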

[3] = Cellular Toxicity (caspase-3) Jurkat (AID 655); conditions: Jurkat caspase-3 activation, luminescence, DMSO = 0%, tamoxifen = 100%; at 92.2 µM (top of the series);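 note: cells exposed to compound for 16 h at 37 °C before reading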
In short: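 5000 Jurkat cells/well; compound 16 hr, 37 °C; Caspase-Glo 3/7 added, 20 min RT; luminescence read. Norm: DMSO = 0%, tamoxifen 100 uM = 100%. AC50, Hill model.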

[4] = Cell Viability - LYMP1-003 - Assay at 24 hr (AID 963);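 note: plate controls were DMSO only for no effect and tetraoctylammonium bromide positive control for full effect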
In short: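 The lymphoblastoid line was treated with titrated compounds for 24 hours, and viable cell number estimated from luciferase-based ATP luminescence.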

[5] = Cell Viability - LYMP2-004 (AID 966);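 note: plate controls were DMSO only for no effect and tetraoctylammonium bromide control for full effect; nearly all actives have a fitted effect of over 65% in size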
In short: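 Viable-cell number estimated from ATP luminescence (CellTiter-Glo) in 2500 human lymphoblastoid cells/well after 24 hr at 37 C with compound. AC50 fitted to the standard Hill equation.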

[6] = Cell Viability - LYMP2-005 (AID 967);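 note: cells exposed to compound for 24 h at 37 °C; plate controls were DMSO only for no effect and 92 µM tetraoctylammonium bromide control for full effect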
In short: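 Acute cytotoxicity is scored as a concentration-dependent drop in intracellular ATP in human lymphoblastoid LYMP2-005 cells after 24 h compound treatment. ATP is quantified by luciferase luminescence, and AC50 is derived by Hill-equation modelling.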

[7] = Cell Viability - LYMP2-015 (AID 971);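 note: 0% = DMSO only and full effect = 92 µM tetraoctylammonium bromide; nearly all actives have a fitted effect of over 55% in size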
In short: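 AC50 values reflect Hill-model fits of ATP-based luminescence (CellTiter-Glo) from a human lymphoblastoid line, 2500 cells/well, treated 24 hr at 37 C.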

[8] = Cell Viability - LYMP2-019 (AID 973);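 note: cells exposed to compound for 24 h at 37 °C; 0% = DMSO alone and full effect = 92 µM tetraoctylammonium bromide; nearly all actives have a fitted effect of over 55% in size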
In short: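 AC50 values come from Hill-equation modelling of qHTS concentration-response curves, where viability is measured as luciferase-based ATP luminescence in the lymphoblastoid line after 24 hr compound exposure in complete culture medium.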

[9] = Cell Viability - LYMP2-021 (AID 974);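 note: compound exposure lasts 24 hours at 37 °C; % is set by controls: 0 for no effect and ±100 for the full control effect; nearly all actives have a fitted effect of over 55% in size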
In short: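 In qHTS format, compounds are tested against 2500 lymphoblastoid cells per well for 24 h; viable cell number is inferred from ATP-driven luciferase light, and Hill-equation fitting yields AC50 values.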

[10] = Cell Viability - LYMP2-023 (AID 975);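 note: cellular ATP measured by luciferase luminescence as viability proxy; plate controls were DMSO only for no effect and 92 µM tetraoctylammonium bromide control for full effect; nearly all actives have a fitted effect of over 55% in size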
In short: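 In this qHTS, ATP-based luciferase luminescence (CellTiter-Glo) is quantified in human lymphoblastoid cells after 24 hr compound treatment at 37 C; tetraoctylammonium bromide serves as positive control. Concentration-response curves are Hill-fitted to give AC50.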

[11] = Cell Viability - LYMP2-025 (AID 976);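 note: cells exposed to compound for 24 h at 37 °C; plate controls were DMSO only for no effect and tetraoctylammonium bromide control for full effect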
In short: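 Luminescent ATP readout after 24 hr treatment of a human lymphoblastoid line (LYMP2-025, 2500 cells/well, 37 C). Reagent developed 30 min at room temperature; AC50 fitted with the Hill equation.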

[12] = Cell Viability - LYMP2-002 (AID 977);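 note: compound exposure lasted 24 h at 37 °C; plate controls were DMSO only for no effect and 92 µM tetraoctylammonium bromide for full effect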
In short: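 In this qHTS viability screen, 2500 human lymphoblastoid cells per well receive compound for 24 hr at 37 C, and luciferase-based ATP luminescence gives the viability signal. Tetraoctylammonium bromide serves as positive control.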

[13] = Cell Viability - LYMP2-006 (AID 978); note: % is set by controls: 0 for no effect and ±100 for the full control effect; nearly all actives have a fitted effect of over 60% in size
In short: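 Cells are seeded at 2500 per well and rested 5 hr at 37 C. Compounds are added across a concentration series for 24 hr at 37 C, after which ATP is quantified by luciferase luminescence.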

[14] = Cell Viability - LYMP2-008 (AID 980);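 note: cells exposed to compound for 24 h at 37 °C; % is set by controls: 0 for no effect and ±100 for the full control effect; nearly all actives have a fitted effect of over 60% in size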
In short: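 Measured: ATP-dependent luminescence, proportional to viable cell number, in human lymphoblastoid cells treated 24 hr with compound in complete culture medium. Values are AC50s from Hill-equation modelling of qHTS titrations.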

[15] = Cell Viability - LYMP2-026 (AID 989);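 note: cells exposed to compound for 24 h at 37 °C; % is set by controls: 0 for no effect and ±100 for the full control effect; nearly all actives have a fitted effect of over 50% in size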
In short: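 Acute toxicity screen in complete culture medium, with 24 hr compound exposure at 37 C. Viability read as cellular ATP via luciferase reaction, with tetraoctylammonium bromide (6.4pM to 92 uM) as positive control.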

[16] = Cell Viability - LYMP1-002 - Assay at 24 hr (AID 993); note: % is set by controls: 0 for no effect and ±100 for the full control effect
In short: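 Viability was judged from intracellular ATP using a luciferase read-out, following a 24-hour compound incubation at 37 C of lymphoblastoid cells seeded at 2500 per well. Concentration-response data were fitted to the Hill equation for AC50.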

[17] = Cell Viability - LYMP1-002 - Assay at 40 hr (AID 994);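 note: 0% = DMSO only and full inhibition = 92 µM tetraoctylammonium bromide; nearly all actives have a fitted effect of over 60% in size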
In short: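 Concentration-dependent ATP loss after 40 hr treatment at 37 C defined toxicity; AC50 values were obtained by fitting the standard Hill equation.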

[18] = target: Retinoic acid receptor RXR-alpha (Homo sapiens) (UniProt P19793); test: qHTS assay for small molecule antagonists of retinoid X receptor alpha signaling (AID 588546; active = well fitted inhibition curve with a large enough effect in the signal ratio, with a control signal flat, not every such curve was filed as active; the % refers to the signal ratio;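 note: cells stimulated with 9-cis-retinoic acid as agonist; % is set by controls: 0 for no effect and ±100 for the full control effect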); conditions: HEK293T RXRa-UAS-bla, beta-lactamase ratio, antagonist mode
In short: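 Beta-lactamase reporter inhibition, read as CCF4 fluorescence ratio (ex 405, em 460/530 nm) after 2 h at RT. HEK293T UAS-bla cells, 2500/well, were stimulated with 9-cis-RA at 500 or 100 nM final alongside test compound for 18 h at 37 C.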

[19] = qHTS assay for small molecule agonists of the antioxidant response element (ARE) signaling pathway measured by Nrf2-dependant transcriptional activity - cell viability counter screen (AID 720653; active = well fitted curve in the direction sought with a large enough effect in the repeat runs; an effect the other way counts as inactive or inconclusive; note: % is set by controls: 0 for no effect and ±100 for the full control effect); conditions: ARE-bla HepG2 viability, CellTiter-Glo ATP luminescence, 16 h; max response: hits give low values
In short: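 ARE-bla HepG2 cells (2,000/well) rested 5 hrs at 37C/5% CO2, then exposed to compounds in DMSO for 16 hrs. Viability was read in the same wells as intracellular ATP by luminescence, 30 min at room temperature after reagent addition.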

[20] = qHTS assay for cell viability of the p53RE-bla HCT-116 cell line (AID 743292)
In short: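 In this qHTS counter-screen, metabolically competent p53RE-bla HCT-116 cells were counted via their ATP content. Compounds were applied for 16 h at 37 C and luciferase-coupled luminescence was measured.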

Chain of Retinoic acid receptor RXR-alpha (Homo sapiens) (P19793 whole entry, looked up): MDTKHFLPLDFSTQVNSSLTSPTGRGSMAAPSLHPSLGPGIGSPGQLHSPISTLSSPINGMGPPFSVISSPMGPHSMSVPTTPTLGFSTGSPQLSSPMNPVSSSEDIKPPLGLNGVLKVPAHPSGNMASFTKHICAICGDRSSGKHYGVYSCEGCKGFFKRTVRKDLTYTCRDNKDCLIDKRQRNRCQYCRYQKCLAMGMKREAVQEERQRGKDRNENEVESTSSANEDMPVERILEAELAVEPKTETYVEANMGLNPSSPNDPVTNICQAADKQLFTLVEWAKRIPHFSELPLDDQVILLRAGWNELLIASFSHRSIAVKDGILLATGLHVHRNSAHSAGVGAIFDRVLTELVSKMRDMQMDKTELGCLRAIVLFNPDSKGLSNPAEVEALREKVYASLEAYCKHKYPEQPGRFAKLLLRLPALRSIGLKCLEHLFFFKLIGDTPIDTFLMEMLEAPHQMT

Cc1ccccc1C
inactive: activity change, negative = cytotoxicity [1] -22.6% and -8.22% | activity change, negative = cytotoxicity [2] -2.71% and -0.376% | caspase-3 activation [3] 3.87% and 7.19% | Potency [4] | Potency [5] | Potency [6] | Potency [7] | Potency [8] | Potency [9] | Potency [10] | Potency [11] | Potency [12] | Potency [13] | Potency [14] | Potency [15] | Potency [16] | Potency [17] | max response [18] 24.2% and -2.36% | max response [19] -17.8% and 4.54% | Potency [20]

Nc1ccc(Cl)cc1Cl
inactive: activity change, negative = cytotoxicity [1] 7.32% | activity change, negative = cytotoxicity [2] -0.932% | caspase-3 activation [3] 0.852% | Potency [4] | Potency [5] | Potency [6] | Potency [7] | Potency [8] | Potency [9] | Potency [10] | Potency [11] | Potency [12] | Potency [13] | Potency [14] | Potency [15] | Potency [16] | Potency [17] | max response [18] -0.389% and -0.876% | max response [19] -3.23% and 2.15% | Potency [20]

COC(=O)c1ccc(C)cc1
inactive: activity change, negative = cytotoxicity [1] -14.4% | activity change, negative = cytotoxicity [2] -5.83% | caspase-3 activation [3] 0.483% | Potency [4] | Potency [5] | Potency [6] | Potency [7] | Potency [8] | Potency [9] | Potency [10] | Potency [11] | Potency [12] | Potency [13] | Potency [14] | Potency [15] | Potency [16] | Potency [17] | max response [18] 25.4% and -1.75% | max response [19] 2.73% and -0.323% | Potency [20]
